Anthrax LF inh2 – inhibitors of Bacillus anthracis lethal factor protease; P15917; multiplex microsphere protease cleavage assay, LF; inhibition, % at 10 µM; 360,000 compounds, 0.12% hits; also: plate controls were buffer without enzyme for full effect and enzyme alone for no effect
BoNT-A LC inh2 – blocks Botulinum neurotoxin A light chain protease; multiplex microsphere protease substrate cleavage, flow cytometry; inhibition, % at 10 µM; 360,000 compounds, 0.17% hits; AID 588499; also: plate controls were buffer without enzyme for full effect and enzyme alone for no effect
Autofluor counter – counter-screen for toxin protease inhibitors: compound fluorescence; compound autofluorescence counterscreen, microsphere flow cytometry; stronger effect = higher value; 360,000 compounds, 3.1% hits; fluorescence intensity (concentration not given with the values); in the data active = fluorescence intensity above about 16000; inconclusive = no clear call, values can overlap the other calls
BoNT F protease – blocks Botulinum neurotoxin F light chain protease; inhibition, % at 10 µM; Multiplex microsphere protease cleavage assay, flow cytometry; 360,000 compounds, 0.22% hits; in the data active = inhibition above about 35%, passing the limit was not always enough; inconclusive = no clear call, values can overlap the other calls; also: plate controls were buffer without enzyme for full effect and enzyme alone for no effect
* marks the source's active call; other numbers are inactive results; ? = inconclusive. Hits are enriched below; roughly 3.5% of the tested compounds scored in any of these assays. Rule as the data show it, unless noted: active = inhibition above about 30%; inconclusive = no clear call, values can overlap the other calls; inactive = below that.

SMILES	Anthrax LF inh2	BoNT-A LC inh2	Autofluor counter	BoNT F protease
COc1ccc(CNC(=O)CN(C)S(=O)(=O)c2ccc3c(c2)OCCO3)cc1OC	-3	2	8931	0
CC(OC(=O)CCN=C1NS(=O)(=O)c2ccccc21)C(=O)N(C)C1CCCCC1 (centres undefined)	1	0	4999	1
CC(C)CNc1ncnc2c1ncn2[C@H]1CN(Cc2cccs2)C[C@@H](CO)O1	4	0	3565	0
CCC1CCCCN1c1nc(-c2cccc(OC)c2O)nc2ccccc12 (centres undefined)	-6	-3	16896*	-4
Cc1ccc(S(=O)(=O)Nc2ccc(F)cc2)cc1C(=O)N1CCOCC1	-7	0	3555	1
CC1CCN(S(=O)(=O)c2cc(Br)cc(C(=O)NC3=NCCS3)c2)CC1	0	0	24164*	-7
O=C(c1cccc(Cl)c1)c1nn(-c2ccccc2)c(=O)cc1C(F)(F)F	-1	1	2627	-11
CCOC(=O)/C(=C/c1c[nH]c2ccccc12)NC(C)=O	-2	2	19612*	4
CCn1c(SCC(=O)N(C)c2c(N)n(Cc3ccccc3)c(=O)[nH]c2=O)nnc1-c1cccs1	-1	0	3672	2
O=C(CN1C(=O)CC(c2ccco2)Sc2ccccc21)NCC1CCCO1 (centres undefined)	-8	?	23515*	0
COc1ccc(C(=O)Nn2c(SCC(=O)c3ccc(Cl)cc3)nc3ccccc3c2=O)cc1	-1	0	20288*	0
O=C(CCSc1ccc(F)cc1)NNC(=O)c1ccc([N+](=O)[O-])cc1	4	0	6380	-8
Cc1ccc(-c2nnn(CC(=O)N(CC(=O)NCC3CCCO3)c3ccc(F)c(Cl)c3)n2)o1 (centres undefined)	-5	-7	25388*	-11
COc1cc(NC(=O)COC(=O)CNC(=O)C23CC4CC(CC(C4)C2)C3)cc(OC)c1	-4	-1	3288	-9
O=C(CCc1nc(-c2ccccc2)no1)NCc1cccnc1	-3	-3	23102*	-5
Cc1cc(C)cc(OCC(=O)Nc2ccc(-n3cnnn3)cc2)c1	-2	1	6134	8
Cc1cc2cc(CNC(=O)c3ccc4c(c3)OCO4)ccc2[nH]1	-41	67*	2941	-85
O=C(O)CCn1c(SCCOc2ccccc2F)nc2ccccc21	0	2	3294	?
Cc1nc(NC(=O)COC(=O)CCS(=O)(=O)c2ccccc2Cl)c(Cl)cc1Cl	2	?	20461*	-1
O=C(Nc1ccc(Cl)cc1C(=O)NCc1cccnc1)c1ccco1	-4	?	23145*	2
N#CC1=CC2CN(Cc3ccccc3)C1C1C(=O)N(c3ccccc3)C(=O)C21 (centres undefined)	0	-1	4324	0
COc1ccc(C(=O)c2nc3c(n2O)CCCCC3)cc1	2	0	2344	11
O=[N+]([O-])c1cc([N+](=O)[O-])c(Oc2cc(Cl)cc(Cl)c2)cc1NN1CCCCC1	-9	-1	4502	-9
O=c1[nH]c2cc3c(cc2cc1C(c1nnnn1Cc1ccccc1)N1CCN2CCCC2C1)OCCO3 (centres undefined)	5	7	9350	1
COCCCn1c(SCc2nnc(-c3ccc(OC)c(OC)c3)o2)nnc1-c1ccncc1	2	0	2806	5
SMILES	Anthrax LF inh2	BoNT-A LC inh2	Autofluor counter	BoNT F protease
CCc1nnc(NC(=O)Cn2nc(-c3ccccc3OC)ccc2=O)s1	-3	?	22524*	1
C[C@H](O)[C@@H]1C(=O)N2CCc3ccc(-c4ccccc4)cc3[C@@H]2C[C@@H]1N(C)C(=S)Nc1ccc(F)cc1	-3	0	3065	-1
CCOC(=O)N1CCN(c2c(-c3ccccc3)c3cc(Cl)ccc3[nH]c2=O)CC1	0	0	7826	9
CCC(C(=O)N1CCN(S(C)(=O)=O)CC1)c1ccccc1 (centres undefined)	1	-2	20841*	-4
C=CCn1c(SCC(=O)Nc2cc(C)nn2-c2ccccc2)nnc1C1CCCCC1	-3	?	23513*	-5
Cc1ccc(/C(O)=C2\C(=O)C(=O)N(CCN(C)C)C2c2ccccc2F)cc1 (centres undefined)	-6	?	20048*	0
Cc1cc(C)n(C2CC(=O)N(c3ccc(Cl)c(Cl)c3)C2=O)n1 (centres undefined)	?	3	3742	5
CCN(CC)c1ccc(N=C2C=CC(=O)C=C2NC(C)=O)cc1	-8	0	3544	-27
O=C1CC(N2CCN(c3cccc(C(F)(F)F)c3)CC2)C(=O)N1c1ccc(F)cc1 (centres undefined)	-5	0	22486*	-2
O=C(Cc1ccc(-c2ccccc2)cc1)NCCN1CCOCC1	-1	0	3265	18
Cc1onc(-c2ccccc2Cl)c1C(=O)N1CCC(Cc2ccccc2)CC1	-1	2	4603	5
Cc1ccc(C(=O)Nc2ncc(Cc3ccccc3)s2)o1	-1	-1	24322*	-3
CCC(CC)NC(=O)COC(=O)c1ccc(OCC(=O)Nc2ccccc2OC)c(OC)c1	-2	?	21089*	7
COc1cccc(NC(=O)N(CCCN2CCOCC2)C(C)c2cc3cccc(OC)c3o2)c1 (centres undefined)	-4	0	2656	-1

Compound activity as filed in PubChem.
